These results are taken from PubChem BioAssay (Tox21).

SMILES strings stand for the structures. Several values for one entry are separate records, joined by “and”; a condition that tells them apart may be missing. Identical values can stand only once. Inconclusive results are not listed. Where a structure was tested more than once in an assay, its records may differ in their call. Activity calls are given as the source filed them. Unless noted, calls follow the shape of the dose curve; as a rule, active = well fitted curve in the direction sought with a large enough effect in the repeat runs; inconclusive = weak or mixed curves; inactive = no such curve, though single readings can be large; an effect the other way counts as inactive or inconclusive.

Assay [1] can be described thus: qHTS assay to identify small molecule antagonists of the glucocorticoid receptor (GR) signaling pathway - cell viability counter screen (AID 720693). Also: nearly all actives have a fitted effect of over 55% in size. In general terms: Quantitative high-throughput screening tests each substance at several concentrations.
A short description of assay [2]: qHTS assay for identifying genotoxic compounds that show differential cytotoxicity against isogenic chicken DT40 cell lines with known DNA damage response pathways - wild type cell line (AID 743012). Also: nearly all actives have a fitted effect of over 60% in size. Also: potency is read from the fitted curve at half-maximal effect. Summed up:
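300 wt DT40 cells/well; cpd (DMSO) pintool-transferred after ~0.5 h at 37 C/5% CO2; 40 h incubation; CellTiter-Glo added, 30 min RT; luminescence read.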

Assay [3] is described as follows: qHTS assay for identifying genotoxic compounds that show differential cytotoxicity against isogenic chicken DT40 cell lines with known DNA damage response pathways - Rev3 mutant cell line (AID 743014). Also: nearly all actives have a fitted effect of over 55% in size. Also: potency is read from the fitted curve at half-maximal effect.
The nature of assay [4]: qHTS assay for identifying genotoxic compounds that show differential cytotoxicity against isogenic chicken DT40 cell lines with known DNA damage response pathways - Rad54/Ku70 mutant cell line (AID 743015). Also: nearly all actives have a fitted effect of over 60% in size. Also: potency is read from the fitted curve at half-maximal effect.
Assay [5] is described as follows: qHTS assay to identify small molecule antagonists of the androgen receptor (AR) signaling pathway - cell viability counter screen (AID 743033; also: nearly all actives have a fitted effect of over 45% in size).
Assay [6] addresses Androgen receptor (Homo sapiens) (UniProt P10275). The assay is described as follows: qHTS assay to identify small molecule antagonists of the androgen receptor (AR) signaling pathway (AID 743035; active = well fitted inhibition curve with a large enough effect in the signal ratio in the repeat runs, not every such curve was filed as active; the % refers to the signal ratio). Summed up:
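In this cell-based reporter screen, compounds were tested in concentration series against R1881-activated HEK293 cells expressing beta-lactamase under UAS control; after 16 h at 37C, FRET substrate was added and fluorescence read 2 h later.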

Assay [7] shares this target. In words: qHTS assay to identify small molecule agonists of the androgen receptor (AR) signaling pathway (AID 743036; active = well fitted activation curve with a large enough effect in the signal ratio in the repeat runs, with a control signal flat, not every such curve was filed as active; the % refers to the signal ratio). Summed up:
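AR-bla HEK293 cells, 2,000/well; 4 h preincubation 37C/5% CO2; compound (DMSO) 16 h at 37C; LiveBLAzer B/G FRET substrate 2 h RT; fluorescence intensity read-out.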

Assay [8] shares this target. The assay is described as follows: qHTS assay to identify small molecule agonists of the androgen receptor (AR) signaling pathway using the MDA cell line (AID 743040; also: nearly all actives have a fitted effect of over 20% in size). The method, boiled down: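 Testing was done with the MDA-kb2 AR-luc line, a human breast carcinoma stably transfected with MMTV-luciferase containing AR and GR response elements. Cells were exposed 16 h at 37C before ONE-Glo luminescence detection.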

A short description of assay [9]: qHTS assay to identify small molecule antagonists of the androgen receptor (AR) signaling pathway using the MDA cell line - cell viability counter screen (AID 743041; also: nearly all actives have a fitted effect of over 45% in size). Summed up: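 Compound exposure lasted 16 h at 37C in MDA-kb2 AR-luc cells stimulated with R1881. Protease-based CellTiter-Fluor reagent was applied for the final 30 min and fluorescence measured.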

Assay [10] addresses Androgen receptor (Homo sapiens) (UniProt P10275). The assay is described as follows: qHTS assay to identify small molecule antagonists of the androgen receptor (AR) signaling pathway using the MDA cell line (AID 743042; also: nearly all actives have a fitted effect of over 55% in size). Summed up: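 MDA-kb2 breast carcinoma cells carrying MMTV-luciferase (AR/GR responsive) were co-treated with compounds and the agonist R1881 for 16 h at 37C. Inhibition read as ONE-Glo luminescence; CellTiter-Fluor fluorescence measured in parallel for cytotoxicity.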
% is scaled to controls: 0 for no effect and ±100 for the full control effect.

Chain of Androgen receptor (Homo sapiens) (P10275 whole entry, looked up): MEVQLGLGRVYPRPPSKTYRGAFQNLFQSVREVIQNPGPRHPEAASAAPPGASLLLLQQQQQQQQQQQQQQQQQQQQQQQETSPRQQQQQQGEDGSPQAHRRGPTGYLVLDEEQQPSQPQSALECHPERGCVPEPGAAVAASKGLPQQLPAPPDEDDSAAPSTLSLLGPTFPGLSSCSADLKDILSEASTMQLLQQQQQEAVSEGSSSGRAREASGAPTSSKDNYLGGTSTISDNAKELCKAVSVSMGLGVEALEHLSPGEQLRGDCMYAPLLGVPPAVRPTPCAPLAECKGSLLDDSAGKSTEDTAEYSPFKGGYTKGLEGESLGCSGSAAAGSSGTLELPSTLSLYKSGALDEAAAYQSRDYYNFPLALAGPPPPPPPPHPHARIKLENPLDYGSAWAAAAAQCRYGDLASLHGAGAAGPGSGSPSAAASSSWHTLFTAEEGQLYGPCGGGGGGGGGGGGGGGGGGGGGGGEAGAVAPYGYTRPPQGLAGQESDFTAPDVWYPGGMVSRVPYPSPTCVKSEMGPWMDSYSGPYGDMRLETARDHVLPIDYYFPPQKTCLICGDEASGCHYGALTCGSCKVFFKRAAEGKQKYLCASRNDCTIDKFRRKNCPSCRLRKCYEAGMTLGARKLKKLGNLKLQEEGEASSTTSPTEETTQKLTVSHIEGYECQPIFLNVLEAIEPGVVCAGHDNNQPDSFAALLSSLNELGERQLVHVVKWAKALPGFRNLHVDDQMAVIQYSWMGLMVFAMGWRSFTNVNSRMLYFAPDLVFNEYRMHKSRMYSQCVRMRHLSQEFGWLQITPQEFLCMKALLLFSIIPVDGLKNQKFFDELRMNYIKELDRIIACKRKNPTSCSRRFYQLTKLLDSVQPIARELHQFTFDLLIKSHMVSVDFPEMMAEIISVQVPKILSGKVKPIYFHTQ

As for `Clc1cc2c(cc1Cl)Oc1cc(Cl)c(Cl)cc1O2`, the results for the viability change, negative = cytotoxic in assay [1] and in [9] were -0.875% [at 0.284 µM] (inactive) and -3.89% [at 0.341 µM] (inactive), respectively. The figures for the activity change, negative = cytotoxicity in assay [2], in assay [4] and in assay [5] were 0.129% [at 0.343 µM] (inactive), 7.26% [at 0.345 µM] (inactive) and -3.41% [at 0.284 µM] (inactive), respectively. Besides, in [3], the activity, negative = cytotoxicity is 4.17% [at 0.343 µM] (inactive). The figures for the activity change, negative = inhibition in [6] and in assay [10] were -2.78% [at 0.284 µM] (inactive) and -2.57% [at 0.341 µM] (inactive), respectively. Besides, the activation in assay [7] was -3.9% [at 0.28 µM] (inactive). For the same compound, in [8], the activity change was 5.01% [at 0.341 µM] (inactive).

As to `N#CN`, the Potency entry in assay [1], in assay [2], in assay [3], in assay [4], in assay [5] and in assay [9] was “inactive” each time.

Regarding `CC(C)C(C)(N)C#N` (stereo unspecified), the Potency result in [1], in assay [2], in assay [3], in assay [4] and in assay [5] was “inactive” throughout.

Take `COc1ccc(CN2CCNCC2)c(OC)c1OC`: the Potency entry in assay [1], in assay [2], in [3], in assay [4], in [5] and in assay [9] was “inactive” in each case.

In the case of `CN(C)CCN(C)C`, the Potency result in assay [1], in [2], in assay [3], in [4], in [5] and in assay [9] was “inactive” each time.

For the compound `O=[N+]([O-])c1cccc(CCl)c1`, the Potency result in [1], in assay [2], in assay [3], in assay [4], in assay [5] and in assay [9] was “inactive” each time.

`CCCCCCC(=O)CCCCCC/C=C/C[C@@H](O)[C@H](O)[C@@](N)(CO)C(=O)O`: the Potency result in [1], in assay [5] and in [9] was “inactive” in each case. Also, the Potency in assay [2] was 23.7 nM (active) and 10.6 nM (active); in [3], 21.1 nM (active) and 11.9 nM (active); in assay [4], 26.6 nM (active) and 13.3 nM (active).

As to `O=C(Cl)C(Cl)Cl`, the Potency result in assay [1], in assay [2], in assay [3], in [4], in assay [5] and in assay [9] was “inactive” in each case.

Consider `BrCc1ccc(Br)cc1`, for which the Potency result in assay [1], in assay [2], in assay [3], in assay [4], in assay [5] and in [6] was “inactive” throughout. Further, the Potency entry in assay [9] and in [10] was “inactive” each time. For the same compound, the result in assay [8] was inactive.

Turning to `O=c1[nH]oc2c1CCNC2`, the Potency entry in assay [1], in assay [2], in [3], in assay [4], in assay [5] and in assay [9] was “inactive” in each case.

For the compound `CCOC(=O)CC(SP(=S)(OC)OC)C(=O)OCC` (stereo unspecified), the Potency entry in [1], in [2], in assay [5], in assay [6], in assay [9] and in assay [10] was “inactive” throughout. The Potency result is “inactive and 64.8 µM (active)” in [3]; “inactive and 58.8 µM (active)” in assay [4]. Moreover, the call in assay [7] and in assay [8] was inactive.

On to `O=C(O)C(Cl)Br` (stereo unspecified), for which the Potency entry in assay [1], in assay [2], in [3], in [4], in assay [5] and in assay [9] was “inactive” throughout.

For the compound `CS(=O)(=O)Cl`, the Potency result in [1], in assay [2], in assay [3], in assay [4], in [5] and in assay [9] was “inactive” throughout.

Regarding `Cc1cccc2sc3nncn3c12`, the Potency result in assay [1], in assay [2], in assay [3], in assay [4], in assay [5] and in assay [9] was “inactive” in each case.

Turning to `CON(C)C(=O)Nc1ccc(Br)cc1`, the Potency result in assay [1], in assay [2], in assay [3], in assay [4], in assay [5] and in assay [9] was “inactive” in each case.

For `CCN(CCO)CCn1c(Cc2ccccc2)nc2c1c(=O)n(C)c(=O)n2C`, the Potency entry in assay [1], in assay [2], in assay [3], in assay [4], in [5] and in [9] was “inactive” each time.

Regarding `CCN(CC)CCOC(=O)C(O)(c1ccccc1)c1ccccc1`, the Potency entry in assay [1], in [2], in assay [3], in assay [4] and in [5] was “inactive” throughout.

`CCC(C(N)=O)N1CCCC1=O` (stereo unspecified): the Potency result in assay [1], in [2], in [3], in assay [4], in assay [5] and in assay [9] was “inactive” in each case.

As to `O=C(Cl)OCc1ccccc1`, the Potency entry in assay [1], in [2], in assay [3], in [4], in assay [5] and in assay [9] was “inactive” in each case.

Turning to `C(COCC1CO1)OCC1CO1` (stereo unspecified), the Potency entry in assay [1], in [5] and in assay [9] was “inactive” in each case. Besides, the figures for the Potency in [2], in [3] and in assay [4] were 6.86 µM (active), 1.54 µM (active) and 8.63 µM (active), respectively.

With `CC(C)NCC(O)c1ccc([N+](=O)[O-])cc1` (stereo unspecified), the Potency entry in assay [1], in [2], in assay [3], in [4], in assay [5] and in [9] was “inactive” in each case.

Take `NC(=O)OCCCc1ccccc1`: the Potency entry in assay [1], in assay [5] and in [9] was “inactive” each time. In addition, the Potency is 13.3 µM (active) in assay [2], 11.9 µM (active) in assay [3] and 29.8 µM (active) in assay [4].

`Cc1ccc(Cl)c(O)c1`: the Potency entry in assay [1], in assay [2], in [3], in assay [4], in assay [5] and in [9] was “inactive” each time.

Take `N[C@@H]1C[C@H]1c1ccccc1`: the Potency result in assay [1], in [2], in [3], in assay [4], in [5] and in assay [6] was “inactive” in each case. The Potency entry in assay [9] and in assay [10] was “inactive” each time. Also, the call in [7] and in [8] was inactive.

Consider `C=C(Cl)CSC(=S)N(CC)CC`, for which the Potency result in assay [1], in [5] and in assay [9] was “inactive” throughout. Moreover, the Potency in [2] is 33.5 µM (active); in assay [3], 66.8 µM (active); in assay [4] it was 53 µM (active).

Regarding `CCC(C)(C#N)N=NC(C)(C#N)CC` (stereo unspecified), the Potency entry in assay [1], in assay [2], in assay [3], in assay [4], in assay [5] and in assay [6] was “inactive” in each case. Further, the Potency result in assay [9] and in [10] was “inactive” in each case. The result in assay [7] and in [8] was inactive.

As to `COc1ccc(C=O)cc1O`, the Potency result in [1], in assay [2], in assay [3], in [4], in assay [5] and in assay [9] was “inactive” in each case. Besides, the Potency result in [10] is “inactive”. Besides, in [8], the compound was called inactive.
